This is a sample that favours compounds with a hit; in the whole collection about 3% have one here.
PPC-1+TRAIL kill = compounds killing PPC-1 cancer cells with TRAIL present, primary screen, TRAIL potentiator project, ATPLite luminescence, uHTS; AID 1443, 2008; cell killing (% activity), % at 4 µM or 5 µM; 220,000 tested, 0.41% active; PPC-1 cells + TRAIL, ATPLite viability luminescence;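 active = cell killing above 50% in the first pass at 4 µM, then a duplicate retest at 5 µM averaging 50% or more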;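 note: plate controls were cells with TRAIL plus DMSO for no effect and medium-only wells lacking cells for full effect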
SENP8 block-1 = human SENP8 protease inhibitors, primary screen, biochemical, fluorescence, Nedd8 protein substrate, uHTS; inhibition, % at 20 µM; 360,000 tested, 0.64% active; recombinant SENP8; Sentrin-specific protease 8 (Homo sapiens), Q96LD8; AID 602440, 2012; in the data active = inhibition mostly above about 40%, no sharp cut-off; inactive = mostly below about 27%
SENP6 block = SENP6 protease inhibitors, primary screen, biochemical, luminescence, uHTS | inhibition, % at 10 µM | Recombinant SENP6 catalytic domain, aminoluciferin luminescence | 330,000 tested, 1.8% active | AID 2599, 2010;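 active = inhibition above about 50% at the single tested dose, limit read from the data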;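 note: plate controls were DMSO wells with enzyme for no effect and DMSO wells lacking enzyme for full effect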
SENP8 block-2 = SENP8 protease inhibitors, primary screen, biochemical, luminescence | Sentrin-specific protease 8 (Homo sapiens), Q96LD8 | purified SENP8, Z-RLRGG-aminoluciferin cleavage | inhibition, % at 10 µM | 330,000 tested, 1.2% active; in the data active = inhibition above about 50%
C8 TRAIL sens = viability loss with TRAIL in NB7+C8 cells, primary screen, TRAIL sensitizer project, cell-based, ATPlite luminescence; inhibition (viability loss, TRAIL sensitization), % at 10 µM; 360,000 tested, 1% active; AID 624354, 2012;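 active = compounds causing at least 50% loss of cell viability in the single-dose screen, relative to plate controls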
SENP7 block = SENP7 protease inhibitors, primary screen, biochemical, luminescence, uHTS | Sentrin-specific protease 7 (Homo sapiens), Q9BQF6 | recombinant SENP7, Z-RLRGG-aminoluciferin luminescence, 40 min | inhibition, % at 5 µM | 330,000 tested, 1.5% active;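 active = inhibition above about 50% at the single test dose, limit read from the data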;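 note: plate controls were DMSO with enzyme for no effect and no enzyme buffer wells for full effect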
Target sequence (Q9BQF6 706-1050 limits assumed): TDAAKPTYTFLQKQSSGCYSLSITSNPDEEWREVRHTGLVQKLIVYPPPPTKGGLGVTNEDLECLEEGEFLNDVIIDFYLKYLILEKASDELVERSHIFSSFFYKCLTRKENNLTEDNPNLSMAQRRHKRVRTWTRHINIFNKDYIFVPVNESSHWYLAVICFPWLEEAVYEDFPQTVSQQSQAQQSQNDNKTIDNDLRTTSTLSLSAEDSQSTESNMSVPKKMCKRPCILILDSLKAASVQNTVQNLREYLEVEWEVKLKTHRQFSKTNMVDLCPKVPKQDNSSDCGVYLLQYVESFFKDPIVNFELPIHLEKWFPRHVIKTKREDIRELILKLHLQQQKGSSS
SENP8 confirm = SENP8 protease inhibitors, retest, confirmation, biochemical, luminescence, single concentration | shares compounds with SENP7 block | Recombinant SENP8, Z-RLRGG-aminoluciferin luminescence, 60 min | inhibition, % at 12.5 µM | 6,200 tested, 40% active | AID 488912, 2010;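 active = mean inhibition across replicates above about 50%, limit read from the data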
SENP6 confirm = SENP6 protease inhibitors, confirmation, biochemical, luminescence, single concentration; shares compounds with SENP7 block; recombinant SENP6, Z-RLRGG-aminoluciferin luminescence; inhibition, % at 12.5 µM; 6,200 tested, 58% active; AID 488915, 2010
SENP7 confirm = SENP7 protease inhibitors, retest, confirmation, biochemical, luminescence, single concentration; shares compounds with SENP7 block; recombinant SENP7, Z-RLRGG-aminoluciferin luminescence, 40 min; inhibition, % at 12.5 µM; 6,200 tested, 69% active
Casp3 SENP sel = caspase-3 protease inhibitors, confirmation, selectivity assay for SENP inhibitor project, biochemical, single concentration; shares compounds with SENP7 block; purified caspase-3, Z-DEVD-aminoluciferin luminescence, 60 min; inhibition, % at 12.5 µM; 6,200 tested, 60% active; AID 488918, 2010;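 active = mean inhibition above about 50%, limit read from the data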;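 note: plate controls were enzyme with DMSO for no effect and wells without caspase-3 for full effect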
Target sequence (P42574 28-227 limits assumed): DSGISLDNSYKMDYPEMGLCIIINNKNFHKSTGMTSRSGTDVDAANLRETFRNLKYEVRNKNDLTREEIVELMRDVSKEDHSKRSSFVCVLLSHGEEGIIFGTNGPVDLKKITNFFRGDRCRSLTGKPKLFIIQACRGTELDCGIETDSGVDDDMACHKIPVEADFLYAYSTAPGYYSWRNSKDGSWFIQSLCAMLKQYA
Luc interf = luminescence interference (SENP counter-screen). AID 488919. Pre-incubated SENP8/Z-RLRGG-aminoluciferin, luciferase luminescence interference. 6,200 tested, 39% active. shares compounds with SENP7 block. inhibition, % at 12.5 µM;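 active = mean inhibition above about 50% when retested at one dose, limit read from the data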;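 note: plate controls were DMSO wells with completed reaction for no effect and substrate without enzyme for full effect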
Numbers without * were called inactive; / = no result shown.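 Rule for the calls, unless noted: active = mean inhibition above about 50% in the one-dose retest (limit read from the data); inactive = the rest.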

SMILES | PPC-1+TRAIL kill | SENP8 block-1 | SENP6 block | SENP8 block-2 | C8 TRAIL sens | SENP7 block | SENP8 confirm | SENP6 confirm | SENP7 confirm | Casp3 SENP sel | Luc interf
COc1ccc(NS(=O)(=O)c2cc(NC(=O)c3ccc(=O)[nH]c3)ccc2N2CCCC2)cc1 | / | -51.3 | -3.9 | -7.7 | 13.1 | -2.0 | / | / | / | / | /
CC(C)c1ccc(/C=C/C(=O)Nc2nncs2)cc1 | 28.9 | -31.2 | 84.3* | 72.7* | 73.5* | 89.6* | 33.2 | 54.2* | 81.6* | 62.7* | 16.7
O=C(O)c1ccc(N/N=C/c2ccc(OC(=O)c3ccccc3Cl)cc2)cc1 | 19.9 | -21.5 | 91.4* | 89.6* | -4.6 | 46.6 | 76.5* | 96.5* | 97.7* | 45.1 | 7.3
Brc1ccc(-c2noc(-c3ccccn3)n2)o1 | / | 22.8 | 85.3* | 86.2* | 30.5 | 91.1* | 40.4 | 86.3* | 98.6* | 93.1* | 38.8
CCNC(=O)O/N=C(\C)c1sc(-c2ccc(Cl)cc2)nc1C | 15.5 | -2.7 | 92.1* | 88.9* | -4.0 | 91.1* | 79.2* | 79.2* | 95.0* | 81.5* | 66.5*
CCN1CCN(Cc2ccc(NC(=O)c3cc(NC(=O)c4cc(C)on4)cc(OC)c3)cc2C(F)(F)F)CC1 | / | 10.3 | -13.2 | 2.7 | 29.9 | -1.6 | / | / | / | / | /
Cc1ccc(NC(=S)Nc2cccc3cnccc23)cc1 | 27.0 | -110.1 | 92.0* | 86.8* | 2.9 | 70.1* | -3.1 | 24.6 | 4.1 | 7.0 | 8.9
O=C(Nc1ccccc1)Nc1ccc2ocnc2c1 | 31.7 | -11.5 | 30.6 | 58.3* | 24.7 | 76.4* | 3.8 | 63.8* | 88.5* | 83.5* | 44.7
Cc1ccc(S(=O)(=O)Oc2ccccc2/C=N/NC(N)=S)cc1 | -25.6 | 15.0 | -2.5 | -3.7 | 23.2 | 70.0* | 5.7 | 6.4 | -7.4 | -2.8 | -1.5
CC1CCCCC1=NNC(=O)c1ccccc1 (stereo not given) | / | 5.6 | / | / | -10.8 | / | / | / | / | / | /
O=C(O)c1ccccc1-c1ccccc1C(=O)Nc1ccc2c(c1)CCC2 | / | 11.0 | -6.0 | 1.4 | 10.5 | -4.1 | / | / | / | / | /
Nc1nnn(-c2ccccc2)c1-c1ccccc1 | / | 0.3 | -18.4 | -5.1 | -21.9 | -15.0 | / | / | / | / | /
CN(Cc1ccccc1)C1(CNC(=O)CCC(F)(F)F)Cc2ccccc2C1 | / | 8.7 | -2.2 | 7.1 | 2.6 | -2.6 | / | / | / | / | /
C/C(=N\Nc1cc(C)nc(-c2ccccc2O)n1)c1ccccc1O | 24.5 | -34.5 | -6.2 | -8.4 | 28.8 | -2.2 | / | / | / | / | /
O=c1[nH]c(/C=C/c2ccc(Br)cc2)nc2ccccc12 | / | -242.2 | 21.9 | 31.2 | 78.0* | 89.3* | 17.7 | 21.0 | 15.0 | 21.2 | -2.1
COC(=O)c1sccc1NC(=O)c1ccc(C)o1 | 13.6 | -20.6 | -17.5 | -5.5 | -3.7 | -9.9 | / | / | / | / | /
NC(=O)CC(NC(=O)Cc1cccc2ccccc12)c1ccc(N2CCN(c3ccccn3)CC2)c([N+](=O)[O-])c1 (stereo not given) | / | 15.5 | -18.5 | -2.9 | -15.6 | 12.7 | / | / | / | / | /
CN1CCSc2ccc(C(=O)Nc3ccc(Cl)cc3)cc21 | -16.1 | -424.4 | -27.5 | -17.5 | 27.4 | 4.6 | / | / | / | / | /
Cc1nc2ccc(NC(=O)c3ccc4ccccc4n3)cc2s1 | 4.4 | 0.7 | 3.4 | 5.7 | 5.6 | 71.2* | 11.2 | 11.7 | 39.6 | 50.6* | 5.2
